Assays:
Experiment in all cases: log2 ratio of Biotin-Ahx-Ub-VS probe labelling (fragment/DMSO); higher = less target engagement (more negative = stronger competition), active = hit call of the paper (q ≤ 0.05, log2 ratio ≤ -1)
Conditions in all cases: compound concentration: 200 uM; treatment time: 3 h
USP34 = USP34 (UniProt Q70CQ2)
How it was run: (§1)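 Labelled DUBs from HEK293T lysate were NeutrAvidin-enriched, digested with LysC and trypsin, and run by diaPASEF LC-MS/MS. Before that, each 495 µg sample in Tris/CHAPS/IGEPAL buffer with protease inhibitors was treated in triplicate with fragment at 200 µM or vehicle for 3 h, then with Biotin-Ahx-Ub-VS at 0.5 µM final for 1 h. Values are average log2 ratios of fragment over vehicle by unpaired t-test, based on global-median-normalised Spectronaut label-free quantities from proteins with ≥2 unique peptides.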

USP36 = molecular target: T1, USP36 (UniProt Q9P275)
T1 sequence (whole entry): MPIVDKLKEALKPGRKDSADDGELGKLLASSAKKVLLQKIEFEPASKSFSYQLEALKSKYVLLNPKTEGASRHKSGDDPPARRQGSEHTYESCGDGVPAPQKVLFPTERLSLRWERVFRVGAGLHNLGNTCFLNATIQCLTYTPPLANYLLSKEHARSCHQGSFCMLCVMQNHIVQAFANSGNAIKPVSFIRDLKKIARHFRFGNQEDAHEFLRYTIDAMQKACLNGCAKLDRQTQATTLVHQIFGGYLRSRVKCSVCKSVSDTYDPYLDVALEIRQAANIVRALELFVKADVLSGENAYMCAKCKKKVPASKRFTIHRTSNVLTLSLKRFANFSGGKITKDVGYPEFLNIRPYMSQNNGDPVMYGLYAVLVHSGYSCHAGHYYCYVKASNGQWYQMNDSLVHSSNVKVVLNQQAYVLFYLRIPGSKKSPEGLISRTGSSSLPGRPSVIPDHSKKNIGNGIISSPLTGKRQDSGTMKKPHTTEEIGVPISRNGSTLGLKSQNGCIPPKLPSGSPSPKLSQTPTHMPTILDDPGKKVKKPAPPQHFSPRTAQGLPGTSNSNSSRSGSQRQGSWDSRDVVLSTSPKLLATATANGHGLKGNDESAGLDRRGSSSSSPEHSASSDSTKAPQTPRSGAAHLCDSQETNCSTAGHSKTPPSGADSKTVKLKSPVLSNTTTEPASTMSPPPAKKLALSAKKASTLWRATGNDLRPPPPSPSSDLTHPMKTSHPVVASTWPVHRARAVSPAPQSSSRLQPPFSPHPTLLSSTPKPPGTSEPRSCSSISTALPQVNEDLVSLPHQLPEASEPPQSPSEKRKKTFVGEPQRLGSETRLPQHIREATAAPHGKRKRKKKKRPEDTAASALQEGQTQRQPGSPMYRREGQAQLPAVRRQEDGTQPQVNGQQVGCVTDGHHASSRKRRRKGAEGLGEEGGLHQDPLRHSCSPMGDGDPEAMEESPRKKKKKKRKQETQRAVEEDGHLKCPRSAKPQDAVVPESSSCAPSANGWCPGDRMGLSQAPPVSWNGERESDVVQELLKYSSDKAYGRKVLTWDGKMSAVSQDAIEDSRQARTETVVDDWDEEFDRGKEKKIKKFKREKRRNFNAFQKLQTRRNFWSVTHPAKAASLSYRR
How it was run: as §1

USP38 = molecular target: T2, USP38 (UniProt Q8NB14)
T2 sequence (whole entry): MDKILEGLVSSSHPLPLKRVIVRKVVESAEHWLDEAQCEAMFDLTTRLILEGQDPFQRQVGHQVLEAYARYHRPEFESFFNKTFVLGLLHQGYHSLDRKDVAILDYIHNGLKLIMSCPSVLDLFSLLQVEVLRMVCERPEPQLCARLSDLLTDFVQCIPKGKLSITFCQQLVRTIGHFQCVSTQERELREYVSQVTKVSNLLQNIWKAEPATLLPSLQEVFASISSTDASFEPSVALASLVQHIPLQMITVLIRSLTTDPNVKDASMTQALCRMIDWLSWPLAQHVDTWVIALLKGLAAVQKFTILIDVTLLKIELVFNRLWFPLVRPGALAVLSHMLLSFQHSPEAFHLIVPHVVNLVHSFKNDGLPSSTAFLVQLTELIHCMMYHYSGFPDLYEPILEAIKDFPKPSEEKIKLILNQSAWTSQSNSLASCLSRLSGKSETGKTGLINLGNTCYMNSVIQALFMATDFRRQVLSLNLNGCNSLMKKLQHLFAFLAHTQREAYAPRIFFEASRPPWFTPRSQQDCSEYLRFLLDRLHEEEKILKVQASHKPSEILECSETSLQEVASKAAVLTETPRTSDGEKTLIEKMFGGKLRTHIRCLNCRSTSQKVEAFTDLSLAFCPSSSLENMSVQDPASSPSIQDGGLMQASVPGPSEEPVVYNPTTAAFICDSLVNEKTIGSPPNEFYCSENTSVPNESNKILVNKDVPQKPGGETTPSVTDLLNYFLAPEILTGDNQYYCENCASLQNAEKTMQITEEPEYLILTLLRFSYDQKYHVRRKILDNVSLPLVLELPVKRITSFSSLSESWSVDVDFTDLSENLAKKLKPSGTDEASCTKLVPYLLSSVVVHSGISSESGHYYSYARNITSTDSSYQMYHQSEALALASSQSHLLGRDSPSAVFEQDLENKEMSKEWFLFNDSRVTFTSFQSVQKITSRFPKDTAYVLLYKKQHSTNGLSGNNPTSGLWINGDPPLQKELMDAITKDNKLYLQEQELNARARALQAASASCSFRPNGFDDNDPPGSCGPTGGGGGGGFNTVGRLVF
How it was run: as §1

USP39 = molecular target: T3, USP39 (UniProt Q53GS9)
T3 sequence (whole entry): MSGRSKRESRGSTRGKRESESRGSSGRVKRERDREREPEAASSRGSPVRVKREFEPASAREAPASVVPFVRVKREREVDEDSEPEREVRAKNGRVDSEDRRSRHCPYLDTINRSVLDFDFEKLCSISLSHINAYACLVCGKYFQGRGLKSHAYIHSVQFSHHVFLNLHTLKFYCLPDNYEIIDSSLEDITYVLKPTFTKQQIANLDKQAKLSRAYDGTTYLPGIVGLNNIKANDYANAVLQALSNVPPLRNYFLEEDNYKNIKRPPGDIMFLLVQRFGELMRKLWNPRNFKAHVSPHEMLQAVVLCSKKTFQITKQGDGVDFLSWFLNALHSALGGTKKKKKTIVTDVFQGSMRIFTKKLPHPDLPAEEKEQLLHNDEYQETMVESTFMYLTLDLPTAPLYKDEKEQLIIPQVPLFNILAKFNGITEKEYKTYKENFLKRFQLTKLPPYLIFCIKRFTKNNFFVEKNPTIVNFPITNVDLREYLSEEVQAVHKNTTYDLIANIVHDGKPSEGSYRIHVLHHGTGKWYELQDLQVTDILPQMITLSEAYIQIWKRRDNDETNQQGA
How it was run: as §1

USP4 = molecular target: T4, USP4 (UniProt Q13107)
T4 sequence (whole entry): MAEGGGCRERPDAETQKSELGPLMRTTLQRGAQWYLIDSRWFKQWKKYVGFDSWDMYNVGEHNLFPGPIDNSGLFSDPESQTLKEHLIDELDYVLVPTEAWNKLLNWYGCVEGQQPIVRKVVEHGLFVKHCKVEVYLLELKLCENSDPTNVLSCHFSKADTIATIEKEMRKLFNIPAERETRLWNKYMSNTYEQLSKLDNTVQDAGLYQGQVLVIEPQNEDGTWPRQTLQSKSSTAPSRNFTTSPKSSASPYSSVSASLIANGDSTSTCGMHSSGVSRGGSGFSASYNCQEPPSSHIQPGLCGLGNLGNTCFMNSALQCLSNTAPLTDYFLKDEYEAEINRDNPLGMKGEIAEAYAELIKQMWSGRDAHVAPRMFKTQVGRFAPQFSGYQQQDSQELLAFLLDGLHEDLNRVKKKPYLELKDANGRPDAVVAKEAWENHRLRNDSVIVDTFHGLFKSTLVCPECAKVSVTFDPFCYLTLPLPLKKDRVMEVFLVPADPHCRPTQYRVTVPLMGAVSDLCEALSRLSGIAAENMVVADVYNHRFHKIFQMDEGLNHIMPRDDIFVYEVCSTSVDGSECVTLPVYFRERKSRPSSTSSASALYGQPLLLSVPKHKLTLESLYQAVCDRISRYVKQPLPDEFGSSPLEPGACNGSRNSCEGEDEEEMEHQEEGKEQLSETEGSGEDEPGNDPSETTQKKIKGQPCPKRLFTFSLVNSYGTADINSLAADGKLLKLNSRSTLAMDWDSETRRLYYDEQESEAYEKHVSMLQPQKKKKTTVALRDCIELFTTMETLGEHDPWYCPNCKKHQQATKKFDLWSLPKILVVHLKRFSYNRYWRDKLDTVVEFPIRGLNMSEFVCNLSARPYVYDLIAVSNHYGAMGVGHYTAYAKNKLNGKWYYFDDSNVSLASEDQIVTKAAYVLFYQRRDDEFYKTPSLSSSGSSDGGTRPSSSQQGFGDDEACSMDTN
How it was run: as §1

Measured: log2 ratio of Biotin-Ahx-Ub-VS probe labelling

Sequence of USP34 (Q70CQ2 whole entry, the tested form may be a part): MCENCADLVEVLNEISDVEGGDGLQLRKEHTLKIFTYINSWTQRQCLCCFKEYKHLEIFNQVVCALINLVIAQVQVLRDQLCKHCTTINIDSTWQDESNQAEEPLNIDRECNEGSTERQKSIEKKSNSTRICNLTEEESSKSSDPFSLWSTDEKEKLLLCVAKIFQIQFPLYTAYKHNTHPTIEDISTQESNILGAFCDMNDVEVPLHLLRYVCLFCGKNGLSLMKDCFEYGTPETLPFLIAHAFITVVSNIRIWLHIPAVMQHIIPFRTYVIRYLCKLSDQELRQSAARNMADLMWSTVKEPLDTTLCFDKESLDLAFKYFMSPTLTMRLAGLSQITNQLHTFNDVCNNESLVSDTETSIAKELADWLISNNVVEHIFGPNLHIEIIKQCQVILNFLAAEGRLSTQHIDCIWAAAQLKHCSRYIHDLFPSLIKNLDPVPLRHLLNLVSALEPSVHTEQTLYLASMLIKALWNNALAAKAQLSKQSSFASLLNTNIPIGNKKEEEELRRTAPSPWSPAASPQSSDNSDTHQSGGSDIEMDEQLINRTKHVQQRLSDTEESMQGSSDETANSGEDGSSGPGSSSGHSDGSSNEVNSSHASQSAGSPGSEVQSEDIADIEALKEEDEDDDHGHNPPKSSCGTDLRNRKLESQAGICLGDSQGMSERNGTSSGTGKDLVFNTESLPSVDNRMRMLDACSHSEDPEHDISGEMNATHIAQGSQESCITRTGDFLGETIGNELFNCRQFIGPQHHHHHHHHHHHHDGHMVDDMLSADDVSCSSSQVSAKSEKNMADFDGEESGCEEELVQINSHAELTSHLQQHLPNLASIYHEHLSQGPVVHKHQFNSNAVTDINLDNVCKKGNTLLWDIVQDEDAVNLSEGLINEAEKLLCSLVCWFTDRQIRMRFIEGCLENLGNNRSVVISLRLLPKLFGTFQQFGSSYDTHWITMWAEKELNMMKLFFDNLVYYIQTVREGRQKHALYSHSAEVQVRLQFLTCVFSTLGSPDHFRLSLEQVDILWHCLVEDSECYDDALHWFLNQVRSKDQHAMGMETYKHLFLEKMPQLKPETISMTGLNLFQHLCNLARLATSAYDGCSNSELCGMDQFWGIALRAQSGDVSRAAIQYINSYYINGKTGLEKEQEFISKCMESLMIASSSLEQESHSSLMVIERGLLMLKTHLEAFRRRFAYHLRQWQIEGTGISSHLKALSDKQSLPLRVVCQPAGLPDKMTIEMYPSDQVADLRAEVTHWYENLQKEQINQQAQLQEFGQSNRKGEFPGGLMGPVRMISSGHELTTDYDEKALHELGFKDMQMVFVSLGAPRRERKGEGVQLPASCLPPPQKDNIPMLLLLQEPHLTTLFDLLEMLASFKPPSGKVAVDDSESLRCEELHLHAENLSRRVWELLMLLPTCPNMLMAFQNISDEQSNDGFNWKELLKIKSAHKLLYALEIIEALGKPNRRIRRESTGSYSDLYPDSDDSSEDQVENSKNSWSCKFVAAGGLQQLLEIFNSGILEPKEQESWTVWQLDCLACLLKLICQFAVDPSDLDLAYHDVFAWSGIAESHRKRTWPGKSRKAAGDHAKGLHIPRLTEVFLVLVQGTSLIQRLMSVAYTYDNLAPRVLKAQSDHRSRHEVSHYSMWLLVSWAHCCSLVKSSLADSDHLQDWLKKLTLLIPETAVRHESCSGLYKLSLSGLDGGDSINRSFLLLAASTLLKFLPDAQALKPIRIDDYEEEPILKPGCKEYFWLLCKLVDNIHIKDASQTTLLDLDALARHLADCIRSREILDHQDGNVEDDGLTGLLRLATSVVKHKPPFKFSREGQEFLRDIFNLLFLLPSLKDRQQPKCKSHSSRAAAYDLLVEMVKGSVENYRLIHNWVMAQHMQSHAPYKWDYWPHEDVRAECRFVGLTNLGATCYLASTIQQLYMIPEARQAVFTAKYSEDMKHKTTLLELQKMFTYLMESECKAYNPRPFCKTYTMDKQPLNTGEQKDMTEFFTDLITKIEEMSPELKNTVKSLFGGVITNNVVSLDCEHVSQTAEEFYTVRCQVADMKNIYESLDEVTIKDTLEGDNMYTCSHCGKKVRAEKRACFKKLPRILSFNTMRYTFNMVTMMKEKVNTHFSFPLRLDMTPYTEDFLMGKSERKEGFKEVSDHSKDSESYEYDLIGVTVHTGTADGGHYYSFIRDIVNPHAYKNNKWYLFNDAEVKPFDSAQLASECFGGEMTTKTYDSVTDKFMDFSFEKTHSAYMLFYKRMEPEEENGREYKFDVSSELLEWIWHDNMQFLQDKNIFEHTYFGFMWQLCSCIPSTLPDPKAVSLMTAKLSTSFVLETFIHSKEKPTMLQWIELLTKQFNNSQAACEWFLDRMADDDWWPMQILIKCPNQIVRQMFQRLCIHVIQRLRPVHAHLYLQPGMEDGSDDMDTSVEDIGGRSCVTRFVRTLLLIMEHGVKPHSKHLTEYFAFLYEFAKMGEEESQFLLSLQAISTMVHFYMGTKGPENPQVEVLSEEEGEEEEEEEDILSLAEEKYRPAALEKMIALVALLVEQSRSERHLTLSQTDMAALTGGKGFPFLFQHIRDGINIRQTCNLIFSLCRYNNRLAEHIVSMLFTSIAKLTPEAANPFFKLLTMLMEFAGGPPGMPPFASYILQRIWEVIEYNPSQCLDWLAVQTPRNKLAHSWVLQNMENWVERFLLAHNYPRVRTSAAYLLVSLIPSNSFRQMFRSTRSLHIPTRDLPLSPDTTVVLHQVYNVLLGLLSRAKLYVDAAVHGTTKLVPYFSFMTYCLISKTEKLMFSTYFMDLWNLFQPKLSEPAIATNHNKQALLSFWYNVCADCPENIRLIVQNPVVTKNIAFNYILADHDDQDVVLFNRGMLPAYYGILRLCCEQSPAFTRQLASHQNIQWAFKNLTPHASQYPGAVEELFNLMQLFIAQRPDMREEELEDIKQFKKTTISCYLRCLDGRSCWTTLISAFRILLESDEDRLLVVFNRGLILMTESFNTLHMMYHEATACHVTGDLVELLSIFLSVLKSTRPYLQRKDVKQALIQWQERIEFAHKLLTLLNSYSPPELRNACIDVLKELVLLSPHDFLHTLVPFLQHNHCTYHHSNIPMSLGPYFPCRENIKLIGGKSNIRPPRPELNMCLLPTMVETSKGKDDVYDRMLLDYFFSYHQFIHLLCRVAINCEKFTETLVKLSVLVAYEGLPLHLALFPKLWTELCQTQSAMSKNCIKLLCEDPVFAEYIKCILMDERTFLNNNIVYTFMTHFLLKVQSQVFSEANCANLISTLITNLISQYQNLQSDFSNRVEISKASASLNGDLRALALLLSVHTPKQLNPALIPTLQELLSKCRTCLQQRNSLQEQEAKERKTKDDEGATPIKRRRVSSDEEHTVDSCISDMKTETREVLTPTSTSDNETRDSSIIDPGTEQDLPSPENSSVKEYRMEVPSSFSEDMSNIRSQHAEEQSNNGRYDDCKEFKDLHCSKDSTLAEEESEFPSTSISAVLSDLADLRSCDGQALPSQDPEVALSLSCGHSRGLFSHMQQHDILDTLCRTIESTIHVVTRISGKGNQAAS

CNC(=O)Cn1cc(NC(=O)CCl)cn1
inactive: USP34 -0.0314 | USP36 -0.0542 | USP38 -0.0407 | USP39 0.234 | USP4 -0.0895
